Artemis inh: Artemis (human) endonuclease inhibition. Q96SD1. recombinant Artemis, quenched FAM hairpin cleavage fluorescence. inhibition, % at 10 µM. hit rate 0.78% among 30,000. AID 686954;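 active means at 10 µM dose, at least 30% inhibition, measured as corrected fluorescence normalized to stimulator and neutral control wells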
Target sequence (Q96SD1 whole entry, looked up): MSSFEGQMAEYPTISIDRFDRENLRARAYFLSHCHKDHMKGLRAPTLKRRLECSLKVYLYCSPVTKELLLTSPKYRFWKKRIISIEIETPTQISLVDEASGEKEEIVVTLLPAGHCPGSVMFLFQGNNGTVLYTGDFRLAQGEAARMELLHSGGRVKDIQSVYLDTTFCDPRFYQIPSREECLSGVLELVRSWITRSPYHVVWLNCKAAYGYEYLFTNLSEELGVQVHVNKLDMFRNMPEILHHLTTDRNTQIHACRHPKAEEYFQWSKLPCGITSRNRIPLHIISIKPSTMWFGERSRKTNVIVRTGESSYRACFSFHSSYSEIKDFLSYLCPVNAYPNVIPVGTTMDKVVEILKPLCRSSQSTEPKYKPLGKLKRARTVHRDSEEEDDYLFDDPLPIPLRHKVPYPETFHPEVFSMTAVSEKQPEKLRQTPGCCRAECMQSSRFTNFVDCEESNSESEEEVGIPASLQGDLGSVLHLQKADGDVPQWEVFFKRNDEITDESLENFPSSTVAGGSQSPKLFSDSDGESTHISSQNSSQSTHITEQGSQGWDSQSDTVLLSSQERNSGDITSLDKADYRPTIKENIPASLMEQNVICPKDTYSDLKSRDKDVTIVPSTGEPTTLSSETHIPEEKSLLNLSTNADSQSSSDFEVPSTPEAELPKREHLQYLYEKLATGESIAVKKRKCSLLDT
* marks the source's active call; other numbers are inactive results. The sample as a whole holds a higher share of hits than the screen did.

What do the screens show for `COc1cccc(C(=O)Nc2nc3c(s2)CN(C)CC3)c1`?
Artemis inh: 19.1

Results for Cc1cc(C)c2cc(CN(CCO)Cc3nnnn3Cc3ccc(F)cc3)c(=O)[nH]c2c1 ?
Artemis inh: 1.3

What do the screens show for `O=C(NCc1ccc2c(c1)OCO2)c1ccc(N2C(=O)C3CCCCC3C2=O)cc1` (stereo not given)?
Artemis inh: 1.6

What do the screens show for `Nc1n[nH]c(S(=O)(=O)CCCc2ccccc2)n1`?
Artemis inh: -2.2

What do the screens show for `CC1=NN(c2cccc(C(=O)O)c2)C(=O)/C1=C\C=C\c1ccco1`?
Artemis inh: 30.9*

Results for Clc1ccc(COc2ccccn2)cc1Cl ?
Artemis inh: -2.8

What do the screens show for `O=C(Cc1cccs1)Nc1ccc(-c2nnc(-c3ccccc3)o2)cc1`?
Artemis inh: -2.4

What do the screens show for `O=C(Cc1ccccc1)Nc1ccc(N2CCCC2)cc1`?
Artemis inh: 58.8*

How did Cc1nc(-c2ccccc2O)n(-c2ccccc2)n1 do in these assays?
Artemis inh: -1.9

What do the screens show for `COC(=O)C1=C(N)c2c(F)cccc2C1(C#N)c1ccc(F)cc1` (stereo not given)?
Artemis inh: -3.4

How did Cc1cc(Cl)ccc1OCCCC(=O)NCC1CCCO1 (stereo not given) do in these assays?
Artemis inh: 4.2

How did Cc1ccc(OCCOCCn2ccnc2)c(Br)c1 do in these assays?
Artemis inh: -10.2

Results for Cn1cc(C(=O)c2ccc(Cl)cc2Cl)cc1C(=O)N/N=C(\N)COc1cccc(C(F)(F)F)c1 ?
Artemis inh: 13.8

How did Cc1ccc(CNC(=O)Cn2c(=O)oc3ccccc32)o1 do in these assays?
Artemis inh: -6.7

How did N#CC1(Cc2ccc(Cl)cc2)c2ccccc2C=CN1C(=O)c1ccccc1 (stereo not given) do in these assays?
Artemis inh: 2.4

Results for CCC(=O)N1CCN(c2ccc(NC(=S)NC(=O)c3cccc([N+](=O)[O-])c3)cc2)CC1 ?
Artemis inh: -3.0

What do the screens show for `CC1CCN(Cc2csc(N)n2)CC1`?
Artemis inh: 9.1

What do the screens show for `c1ccc(N2CCN(c3nc(NCc4ccco4)c4ccccc4n3)CC2)cc1`?
Artemis inh: 25.0

Results for COc1ccc(-c2nnn(CCc3nn[nH]n3)n2)cc1 ?
Artemis inh: -7.1

How did CC(=O)N(C)/C=C1\Sc2ccccc2C1=O do in these assays?
Artemis inh: -5.8

What do the screens show for `Cc1ccc(C2NC(=O)Cc3ccccc32)cc1` (stereo not given)?
Artemis inh: -0.2

How did O=[N+]([O-])c1ccccc1/C=C/C=N/n1c(-c2ccc(Cl)cc2)n[nH]c1=S do in these assays?
Artemis inh: 30.5*

How did O=C(NCc1ccco1)Nc1ccc2nsnc2c1 do in these assays?
Artemis inh: 9.2

What do the screens show for `O=C(NC(C(=O)N/N=C/c1c2ccccc2cc2ccccc12)c1n[nH]c(=O)c2ccccc12)c1ccccc1` (stereo not given)?
Artemis inh: 43.9*

What do the screens show for `COc1ccc(-c2nnc(SCC(=O)NC(C)C)n2CC2CCCO2)cc1OC` (stereo not given)?
Artemis inh: -6.1

Results for COC(=O)c1ccc(C2CC(=O)Nc3cc(OC)c(OC)c(OC)c32)cc1 (stereo not given) ?
Artemis inh: -2.6

Results for COc1ccc(C2NC(=O)NC3=C2CCc2ccccc23)cc1 (stereo not given) ?
Artemis inh: 43.8*

What do the screens show for `COc1ccc(N=CC2=C(O)c3ccccc3C2=O)cc1`?
Artemis inh: 3.4

Results for COc1ccc(-n2cnc3c(cnn3CCC#N)c2=N)cc1 ?
Artemis inh: -2.0

Results for COc1cc(C)c(Cl)cc1S(=O)(=O)NCC1CCCO1 (stereo not given) ?
Artemis inh: -1.1

What do the screens show for `Cc1cc(OCc2nn[nH]n2)c2c(C)c(Cc3ccccc3)c(=O)oc2c1`?
Artemis inh: 23.5

How did COc1ccccc1C(=O)Nc1ccc(N2CCCCC2)cc1 do in these assays?
Artemis inh: 1.8

Results for Cc1[nH]n(-c2ccccc2)c(=S)c1C=Nc1cccc([N+](=O)[O-])c1 ?
Artemis inh: -4.7

What do the screens show for `CCN1CCN(C(=O)c2ccc(NS(=O)(=O)c3ccccc3)cc2)CC1`?
Artemis inh: -8.3

How did O=S(=O)(c1ccc2nc(-c3ccco3)c(-c3ccco3)nc2c1)N1CCOCC1 do in these assays?
Artemis inh: 27.6

What do the screens show for `CC(=O)Nc1ccc(S(=O)(=O)N(Cc2ccco2)CC2CCCO2)cc1` (stereo not given)?
Artemis inh: -1.0

What do the screens show for `CSc1nc2nc(-c3ccccc3)cc(=O)n2[nH]1`?
Artemis inh: -2.0

What do the screens show for `Cn1nc(C(=O)Nc2cccc(C(F)(F)F)c2)ccc1=O`?
Artemis inh: 3.5

What do the screens show for `CCOC(=O)c1c(C)[nH]c(C)c1C(=O)COC(=O)c1ccc(Cl)c(S(N)(=O)=O)c1`?
Artemis inh: -3.6

How did Cc1cccc2cc(=O)[nH]c(C)c12 do in these assays?
Artemis inh: -3.3

What do the screens show for `COC(=O)/C=C/C(=O)Nc1cccnc1`?
Artemis inh: 35.5*

What do the screens show for `CC1C/C(=N/O)C(C)CN1` (stereo not given)?
Artemis inh: -4.7

What do the screens show for `CCO/C(C)=C1\C(=O)Nc2ccccc21`?
Artemis inh: 2.8

Results for Cc1cc(C)cc(N2C(=O)C3C4C=CC(C4)C3C2=O)c1 (stereo not given) ?
Artemis inh: 2.5

What do the screens show for `O=C(CN(Cc1cccs1)C(=O)CNC(=O)c1ccco1)NC1CCCCC1`?
Artemis inh: 0.7

What do the screens show for `Cc1ccc(NC(=O)CN2C(=O)S/C(=C\c3cccn3-c3cccc(C(=O)O)c3)C2=O)c(C)c1`?
Artemis inh: 32.0*

How did O=C(Cn1nnc(-c2ccccc2Cl)n1)NCc1ccc2c(c1)OCO2 do in these assays?
Artemis inh: -7.3

What do the screens show for `CN(c1cccc(Cl)c1)S(=O)(=O)c1cccc(C(=O)NC2=NCCS2)c1`?
Artemis inh: 4.6

What do the screens show for `Cc1cccc(C)c1NC(=O)COc1cccc(/C=N/NC(=O)C(=O)NCc2ccccc2)c1`?
Artemis inh: 1.4

What do the screens show for `COc1ccc(OC)c(S(=O)(=O)NCC2CCCO2)c1` (stereo not given)?
Artemis inh: 45.1*

What do the screens show for `Oc1c(Br)cc(C2N=C(c3ccccc3Cl)NO2)cc1Br` (stereo not given)?
Artemis inh: 31.2*

Results for Cc1sc(-c2ccncc2)nc1OC(=O)c1ccccc1 ?
Artemis inh: -0.7

Results for Cc1cc(C)cc(OCc2nnc(SCC(=O)N3CCN(c4ccccc4)CC3)o2)c1 ?
Artemis inh: 5.8

How did Nc1ccc(-c2ccc(N)cc2C(F)(F)F)c(C(F)(F)F)c1 do in these assays?
Artemis inh: 1.2

How did O=c1cc(-c2ccccc2)nc2nc(COc3ccccc3)[nH]n12 do in these assays?
Artemis inh: 5.2

What do the screens show for `CCN(Cc1nc2ccccc2c(=O)[nH]1)Cc1cc(=O)oc2cc(OC)ccc12`?
Artemis inh: 5.2

What do the screens show for `Oc1c(C(Nc2ccccn2)c2ccccn2)ccc2cccnc12` (stereo not given)?
Artemis inh: 38.3*

How did Cc1cc(NC(=O)COC(=O)CCCOc2ccc(Cl)cc2C)no1 do in these assays?
Artemis inh: 0.3

How did CCC(SC1=N/C(=C/c2ccccc2OC)C(=O)N1c1ccccc1)C(=O)Nc1cc(C)on1 (stereo not given) do in these assays?
Artemis inh: 0.2

How did O=c1ccc2cc3c([nH]c4ccc(Br)cc43)oc-2c1O do in these assays?
Artemis inh: 80.9*

What do the screens show for `O=C1CC(c2ccco2)Cc2nc(Nc3nc(-c4ccccc4)c4ccccc4n3)ncc21` (stereo not given)?
Artemis inh: 34.2*

Results for CCn1c(SCC(=O)Nc2sc3c(c2C#N)CCCC3)nnc1-c1ccco1 ?
Artemis inh: 7.8

How did COC(=O)c1[nH]c2cc(OC)ccc2c1N do in these assays?
Artemis inh: -0.7

Bioassay records from PubChem.
